# Source: PubChem BioAssay (NCATS)
# Records with an inconclusive call do not appear. Where a call stands in place of a potency, no number is given. Activity calls are given as the source filed them. Unless noted, the call rests on the fitted dose curve; in most records, active means well fitted curve in the direction sought with a large enough effect; inconclusive means small, poorly fitted or top-dose-only effect, or another doubt; inactive means no such curve, though single readings can be large; an effect the other way counts as inactive or inconclusive.
# What was measured:
# [1] = biological target: T1, Hexokinase-4 (Homo sapiens) + Glucokinase regulatory protein (Homo sapiens) (UniProt P35557+Q14397); experiment: qHTS assay for inhibitors of recombinant human GCK-GKRP interaction: Diaphorase-coupled assay (AID 743205); conditions: G6PDH/diaphorase resorufin fluorescence; series mostly up to 57.5 µM
# How it was run: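 Inhibitors of the GCK–GKRP complex relieve GKRP suppression of GCK, detected through a G6PDH–diaphorase cascade reducing resazurin. Human GST-GCK and FLAG-GKRP are used at 10 nM with 5 mM glucose and 0.4 mM ATP.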
# [2] = biological target: T1, Hexokinase-4 (Homo sapiens) + Glucokinase regulatory protein (Homo sapiens); experiment: qHTS assay for inhibitors of recombinant human GCK-GKRP interaction: ADP-Glo assay (AID 743206); conditions: ADP-Glo luminescence, 60 min; series mostly up to 76.9 µM
# How it was run: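 GST-GCK and FLAG-GKRP (15 nM each in the dispensed mix, with 2 uM S6P) react with 0.4 mM ATP and 5 mM glucose (final) in Hepes pH 7.6 for 60 min at room temperature. ADP is measured by ADP-Glo luminescence.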
# [3] = biological target: T1, Hexokinase-4 (Homo sapiens) + Glucokinase regulatory protein (Homo sapiens); experiment: qHTS assay for inhibitors of recombinant human GCK-GKRP interaction: HTRF assay (AID 743207); conditions: recombinant GCK-GKRP HTRF binding, 60 min, with sorbitol-6-phosphate; series mostly up to 57.5 µM
# How it was run: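 Steps: dispense GCK–GKRP complex (5 nM each, GST- and FLAG-tagged) with 2 uM S6P; pin in compounds; add XL665/Eu-cryptate-labelled antibodies; incubate 60 min at room temperature; read time-resolved FRET at 665 and 615 nm.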
# [4] = qHTS Assay for Identifying Gametocytocidal Compounds (AID 743244); further: potency means the concentration at half of the fitted maximal effect;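 on max response: actives lower the fluorescent signal which means gametocytes are killed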; conditions: P. falciparum 3D7 stage III-V gametocytes, alamarBlue, 72 h; max response: stronger effect = lower value
# How it was run: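 In this qHTS viability screen, late-stage 3D7 gametocytes are incubated with compound for 72 h, then with alamarBlue for 24 h; reduced resorufin fluorescence marks killing.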
# [5] = qHTS assay for measurement of the activity of small molecule inhibitors on Zika virus induced Caspase-3 activity in human astrocytoma cells (AID 1224859); conditions: SNB-19 ZIKV-induced caspase-3/7, luminescence, 6 h; series mostly up to 45.7 µM
# How it was run: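 A cell-based luminescent caspase-3/7 assay used SNB-19 cells infected with ZIKV (2 FFU/cell) for 6 h following 1 h compound pretreatment.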
# [6] = qHTS profiling for inhibitors of Plasmodium falciparum (3D7) proliferation (AID 743322; call rule not given here;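 further: infected erythrocytes exposed to compound for 72 h before lysis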); conditions: P. falciparum 3D7 proliferation; at 28.7 µM (top of the series) unless noted
# How it was run: (§1)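 Erythrocytes infected with P. falciparum (0.3% parasitemia, 2.5% hematocrit) incubated with compounds 72 h at 37 C, 5% CO2. Lysis with saponin/Triton buffer containing SYBR Green I, overnight at room temperature in the dark; DNA fluorescence (485/535 nm) normalised to 0.29 uM artemisinin and DMSO.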
# [7] = qHTS profiling for inhibitors of Plasmodium falciparum (DD2) proliferation (AID 743323; call rule not given here); conditions: lower = more inhibition; at 28.7 µM (top of the series) unless noted
# How it was run: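 1536-well qHTS; infected RBCs 0.3% parasitemia/2.5% Hct final; cpd 72 h 37 C 5% CO2; lysis buffer + SYBR Green I, o/n RT dark; FI 485/535; norm. to 0.29 uM artemisinin and DMSO, plate-stack corrected.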
# [8] = qHTS profiling for inhibitors of Plasmodium falciparum (HB3) proliferation (AID 743324); conditions: Plasmodium falciparum HB3 blood-stage proliferation; at 28.7 µM (top of the series) unless noted
# How it was run: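 P. falciparum HB3 grown in erythrocytes (0.3% parasitemia, 2.5% hematocrit final) with compound for 72 h at 37 C, 5% CO2. Parasite DNA detected by SYBR Green after saponin/triton lysis overnight; normalized to 0.29 uM artemisinin and DMSO.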
# [9] = qHTS profiling of the MIPE4 collection as inhibitors of Plasmodium falciparum (3D7) proliferation (AID 743344; call rule not given here); conditions: P. falciparum 3D7 in erythrocytes, SYBR Green DNA fluorescence, 72 h; at 28.5 µM (top of the series)
# How it was run: as §1
# [10] = qHTS profiling of the MIPE4 collection as inhibitors of Plasmodium falciparum (DD2) proliferation (AID 743345; call rule not given here); conditions: P. falciparum Dd2 in erythrocytes, SYBR Green DNA, 72 h; at 28.5 µM (top of the series)
# How it was run: as §1
# [11] = qHTS profiling of the MIPE4 collection as inhibitors of Plasmodium falciparum (DD2) proliferation (Rep 2) (AID 743346; call rule not given here); conditions: P. falciparum Dd2 in erythrocytes, SYBR Green DNA, 72 h; at 28.5 µM (top of the series)
# How it was run: as §1
# [12] = qHTS profiling of the MIPE4 collection as inhibitors of Plasmodium falciparum (HB3) proliferation (AID 743347; call rule not given here); conditions: P. falciparum HB3 in erythrocytes, SYBR Green DNA, 72 h; at 28.5 µM (top of the series)
# How it was run: as §1
# [13] = qHTS assay for cell viability of HEK293 cells (AID 743288); conditions: ATP luminescence (CellTiter-Glo), 18 h; max response: stronger effect = lower value; further: nearly all actives have a fitted effect of over 50% in size
# How it was run: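 The Tox21 protocol used parental HEK293 cells treated for 18 h at 37 C with compounds delivered by pintool; ATP-coupled luminescence after 30 min at room temperature gave viability.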
# [14] = qHTS assay for cell viability of the p53RE-bla HCT-116 cell line (AID 743292); conditions: p53RE-bla HCT-116 viability, ATP luminescence, 16 h; series mostly up to 95 µM; further: nearly all actives have a fitted effect of over 55% in size
# How it was run: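 In this qHTS counter-screen, metabolically competent p53RE-bla HCT-116 cells were counted via their ATP content. Compounds were applied for 16 h at 37 C and luciferase-coupled luminescence was measured.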
# T1 sequence (P35557 whole entry, looked up): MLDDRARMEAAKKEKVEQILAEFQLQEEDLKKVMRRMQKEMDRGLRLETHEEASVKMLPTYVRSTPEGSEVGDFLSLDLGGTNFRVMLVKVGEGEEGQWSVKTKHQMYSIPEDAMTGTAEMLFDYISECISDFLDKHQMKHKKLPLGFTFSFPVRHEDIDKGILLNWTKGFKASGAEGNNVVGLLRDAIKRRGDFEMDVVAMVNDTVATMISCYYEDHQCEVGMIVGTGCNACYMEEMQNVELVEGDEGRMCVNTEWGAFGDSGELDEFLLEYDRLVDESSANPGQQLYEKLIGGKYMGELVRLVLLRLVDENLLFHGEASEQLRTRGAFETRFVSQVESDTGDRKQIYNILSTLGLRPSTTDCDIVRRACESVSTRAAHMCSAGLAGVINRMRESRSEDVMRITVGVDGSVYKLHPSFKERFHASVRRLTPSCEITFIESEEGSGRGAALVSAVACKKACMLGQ
# T1 sequence (Q14397 whole entry, looked up): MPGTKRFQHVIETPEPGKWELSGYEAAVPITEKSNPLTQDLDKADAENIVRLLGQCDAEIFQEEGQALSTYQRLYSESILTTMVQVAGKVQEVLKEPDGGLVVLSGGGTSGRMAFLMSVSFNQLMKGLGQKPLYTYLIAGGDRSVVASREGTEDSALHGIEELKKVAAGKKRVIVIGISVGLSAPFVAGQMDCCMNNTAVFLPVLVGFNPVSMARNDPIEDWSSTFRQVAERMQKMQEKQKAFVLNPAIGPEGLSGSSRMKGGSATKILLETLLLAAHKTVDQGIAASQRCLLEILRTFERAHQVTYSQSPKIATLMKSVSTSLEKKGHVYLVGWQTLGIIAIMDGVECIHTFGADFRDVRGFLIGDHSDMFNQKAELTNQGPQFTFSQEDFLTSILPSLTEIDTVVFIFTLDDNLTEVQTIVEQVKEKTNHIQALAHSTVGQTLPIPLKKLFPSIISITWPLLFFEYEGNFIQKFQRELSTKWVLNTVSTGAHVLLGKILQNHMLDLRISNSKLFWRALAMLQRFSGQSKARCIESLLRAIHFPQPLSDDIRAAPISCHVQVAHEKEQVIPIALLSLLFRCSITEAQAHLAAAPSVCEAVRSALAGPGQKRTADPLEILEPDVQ
structure (smiles),measurement,setting,value
CO/S(=N\S(=O)(=O)c1ccc(Cl)cc1)c1ccc([N+](=O)[O-])cc1 (stereo not drawn),outcome,[1],inactive
same,Potency,[2],inactive
same,Potency,[3],inactive
same,max response,[4],19.6% (inactive)
same,Potency,[5],inactive
CCCCCCCCCCCCCCCCCCNC(=O)OCC(COP(=O)([O-])OCC[n+]1ccsc1)OC (stereo not drawn),outcome,[1],inactive
same,Potency,[2],inactive
same,Potency,[3],inactive
same,max response,[4],12.3% (inactive)
same,Potency,[5],inactive
Nc1nc(Nc2ccccc2)nc2c1ncn2[C@@H]1O[C@H](CO)[C@@H](O)[C@H]1O,outcome,[1],inactive
same,Potency,[2],inactive
same,Potency,[3],inactive
same,max response,[4],17.1% (inactive)
same,Potency,[5],inactive
O=C(O)[C@@H]1C[C@H](C(=O)O)N1,outcome,[1],inactive
same,Potency,[2],inactive
same,Potency,[3],inactive
same,max response,[4],-2.93% (inactive)
same,Potency,[5],inactive
Nc1nc(SCc2ccc([N+](=O)[O-])cc2)c2ncn([C@@H]3O[C@H](CO)[C@@H](O)[C@H]3O)c2n1,outcome,[1],inactive
same,Potency,[2],inactive
same,Potency,[3],inactive
same,max response,[4],22.6% (inactive)
same,Potency,[5],inactive
CCCCCC(O)c1cccc(OCc2ccc3ccccc3n2)c1 (stereo not drawn),outcome,[1],inactive
same,Potency,[2],inactive
same,Potency,[3],inactive
same,max response,[4],5.39% (inactive)
same,Potency,[5],inactive
CCN1/C(=C/C(C)=O)Sc2ccc(OC)cc21,outcome,[1],inactive
same,Potency,[2],inactive
same,Potency,[3],inactive
same,max response,[4],22.2% (inactive)
same,Potency,[5],inactive
CN(C)c1nc2c(Br)c(Br)c(Br)c(Br)c2[nH]1,outcome,[1],inactive
same,Potency,[2],inactive
same,Potency,[3],inactive
same,max response,[4],21.9% (inactive)
same,Potency,[5],inactive
O=C1NC(=O)/C(=C/c2ccc3nccnc3c2)S1,outcome,[1],inactive
same,Potency,[2],inactive
same,Potency,[3],inactive
same,max response,[4],-5.45% (inactive)
same,Potency,[5],inactive
Cn1cc(C2=C(c3ccc(Cl)cc3Cl)C(=O)NC2=O)c2ccccc21,outcome,[1],inactive
same,Potency,[2],inactive
same,Potency,[3],inactive
same,max response,[4],6.65% (inactive)
same,Potency,[5],inactive
NC(=S)NCCC[C@H](N)C(=O)O,outcome,[1],inactive
same,Potency,[2],inactive
same,Potency,[3],inactive
same,max response,[4],29.7% (inactive)
same,Potency,[5],inactive
CO/N=C(\C(=O)N[C@@H]1C(=O)N2C(C(=O)O)=C(COC(C)=O)CS[C@H]12)c1csc(N)n1,outcome,[1],inactive
same,Potency,[2],inactive
same,Potency,[3],inactive
same,max response,[4],5.62% (inactive)
same,Potency,[5],inactive
CN(C)C(N)=NCCC[C@H](N)C(=O)O,outcome,[1],inactive
same,Potency,[2],inactive
same,Potency,[3],inactive
same,max response,[4],-2.52% (inactive)
same,Potency,[5],inactive
C=C[C@@H]1CN2CC[C@@H]1C[C@H]2[C@H](O)c1ccnc2ccc(OC)cc12,outcome,[1],inactive
same,Potency,[2],inactive
same,Potency,[3],inactive
same,Potency,[4],296 nM (active)
same,remaining parasite growth % (stronger effect = lower value),[6],0.99%
same,"activity, percent of control",[7],1.73%
same,"remaining proliferation (% of control), lower = more inhibition",[8],1.02%
same,"parasite growth, % of DMSO control",[9],6.67%
same,"parasite growth remaining, % of DMSO control (lower = more inhibition)",[10],9.34%
same,"parasite growth, % of control (lower = inhibition)",[11],20.6%
same,"growth, % of control",[12],5.53%
same,Potency,[5],inactive
COC(=O)C1=C(C)NC(C)=C(C(=O)OCC(C)=O)C1c1ccccc1[N+](=O)[O-] (stereo not drawn),max response,[4],14.8% (inactive)
same,Potency,[5],inactive
C[C@@H](NC(=O)/C(C#N)=C/c1ccc(O)c(O)c1)c1ccccc1,outcome,[1],inactive
same,Potency,[2],inactive
same,Potency,[3],inactive
same,max response,[4],3.77% (inactive)
same,Potency,[5],inactive
CCc1c(C(=O)NCCc2ccc(N3CCCCC3)cc2)[nH]c2ccc(Cl)cc12,outcome,[1],inactive
same,Potency,[2],inactive
same,max response,[4],11.6% (inactive)
same,Potency,[5],inactive
C=CC(C)=C[C@@]1(C)SC(=O)C(C)=C1O,outcome,[1],inactive
same,Potency,[2],inactive
same,Potency,[3],inactive
same,max response,[4],15.5% (inactive)
same,remaining parasite growth % (stronger effect = lower value),[6],98%
same,"activity, percent of control",[7],98.3%
same,"remaining proliferation (% of control), lower = more inhibition",[8],92.5%
same,"parasite growth, % of DMSO control",[9],98.9%
same,"parasite growth remaining, % of DMSO control (lower = more inhibition)",[10],108%
same,"parasite growth, % of control (lower = inhibition)",[11],151%
same,"growth, % of control",[12],77.3%
same,Potency,[5],inactive
CC(C)CC(NP(=O)(O)O[C@@H]1O[C@@H](C)[C@H](O)[C@@H](O)[C@H]1O)C(=O)NC(Cc1c[nH]c2ccccc12)C(=O)O (stereo partly drawn),outcome,[1],inactive
same,Potency,[2],inactive
same,max response,[4],18.7% (inactive)
same,Potency,[5],inactive
NCCSSCCN,outcome,[1],inactive
same,Potency,[2],inactive
same,Potency,[3],inactive
same,max response,[4],3.62% (inactive)
same,Potency,[5],inactive
O=C1C(SCCO)=C(SCCO)C(=O)c2ccccc21,outcome,[1],inactive
same,Potency,[2],inactive
same,Potency,[4],1410 nM (active)
same,Potency,[5],inactive
NC(=O)C1=CN(C2OC(COP(=O)(O)OP(=O)(O)OC[C@H]3O[C@@H](n4cnc5c(N)ncnc54)[C@H](OP(=O)(O)O)[C@@H]3O)C(O)C2O)C=CC1 (stereo partly drawn),outcome,[1],inactive
same,Potency,[2],inactive
same,Potency,[3],inactive
same,max response,[4],-6.13% (inactive)
same,Potency,[5],inactive
Nc1nc(Cl)nc2c1ncn2[C@@H]1O[C@H](COP(=O)(O)OP(=O)(O)OP(=O)(O)O)[C@@H](O)[C@H]1O,outcome,[1],inactive
same,Potency,[2],inactive
same,max response,[4],20.1% (inactive)
same,Potency,[5],inactive
Nc1ncnc2c1ncn2[C@@H]1O[C@H](COP(=O)(O)CP(=O)(O)OP(=O)(O)O)[C@@H](O)[C@H]1O,outcome,[1],inactive
same,Potency,[2],inactive
same,Potency,[3],inactive
same,max response,[4],13.9% (inactive)
same,Potency,[5],inactive
CC(C)OC(=O)c1cc(C(=O)OC(C)C)cc([N+](=O)[O-])c1,max response,[4],4.99% (inactive)
same,max response,[13],-14.7% (inactive)
same,Potency,[14],inactive
same,Potency,[5],inactive
CC[C@@H](C)[C@H]1O[C@]2(CC[C@H]1C)C[C@@H]1C[C@@H](CC=C(C)[C@@H](O[C@H]3C[C@H](OC)[C@@H](O[C@H]4C[C@H](OC)[C@@H](O)[C@H](C)O4)[C@H](C)O3)[C@@H](C)C=CC=C3CO[C@@H]4[C@H](O)C(C)=C[C@@H](C(=O)O1)[C@]34O)O2,outcome,[1],inactive
same,Potency,[2],inactive
same,Potency,[3],inactive
same,Potency,[4],2640 nM (active)
same,remaining parasite growth % (stronger effect = lower value),[6],-0.904%
same,"activity, percent of control",[7],-0.0225%
same,"remaining proliferation (% of control), lower = more inhibition",[8],-0.425%
same,"parasite growth, % of DMSO control",[9],35.5%
same,"parasite growth remaining, % of DMSO control (lower = more inhibition)",[10],6.32%
same,"parasite growth, % of control (lower = inhibition)",[11],38.4%
same,"growth, % of control",[12],12.5%
same,Potency,[5],inactive
